From PubChem BioAssay (Tox21)
Records with an inconclusive call do not appear. The source made the active and inactive calls. The call rests on the fitted dose curve; in most records, active means well fitted curve in the direction sought with a large enough effect in the repeat runs; inconclusive means weak or mixed curves; inactive means no such curve, though single readings can be large; an effect the other way counts as inactive or inconclusive.

Legend:
[1] = A CellTox Green Cytotoxicity Assay to monitor cytotoxicity in HEK293 cells - 32 hour (AID 1224881); further: nearly all actives have a fitted effect of over 40% in size
Procedure, shortened: (§1)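 Fluorescence from a DNA-binding dye excluded by viable cells was measured repeatedly in the same HEK293 wells (600 cells/well) during continuous compound exposure at 37 C. Each assay gives one read point: 0, 8, 16, 24, 32 or 40 h.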

[2] = A CellTox Green Cytotoxicity Assay to monitor cytotoxicity in HepG2 cells - 0 hour (AID 1224882); further: nearly all actives have a fitted effect of over 35% in size
Procedure, shortened: (§2)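 Real-time cytotoxicity: fluorescence of a cell-impermeant cyanine dye binding DNA of dead HepG2 cells, measured repeatedly (0–40 h) during compound exposure at 37 C. Cells seeded 600/well with reagent, dosed after 5 h.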

[3] = A CellTox Green Cytotoxicity Assay to monitor cytotoxicity in HepG2 cells - 32 hour (AID 1224883); further: nearly all actives have a fitted effect of over 50% in size
Procedure, shortened: as §2

[4] = A CellTox Green Cytotoxicity Assay to monitor cytotoxicity in HEK293 cells - 8 hour (AID 1224884); further: nearly all actives have a fitted effect of over 35% in size
Procedure, shortened: as §1

[5] = qHTS RealTime-Glo MT Cell Viability Assay in HepG2 cells - 16 hour (AID 1224885); further: nearly all actives have a fitted effect of over 50% in size
Procedure, shortened: (§3)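 Tox21 10K library screened in qHTS format on HepG2 cells carrying RealTime-Glo reagents. Compounds were added after a 5 h preincubation, and the luminescent signal from continuous culture was measured repeatedly during 40 h treatment.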

[6] = qHTS RealTime-Glo MT Cell Viability Assay in HEK293 cells - 24 hour (AID 1224886); further: top concentration of the series differs between compounds; nearly all actives have a fitted effect of over 50% in size
Procedure, shortened: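 Luminescence generated by NanoLuc from substrate produced by living HEK293 cells served as the viability signal. Each value reflects the reading at its stated time point during continuous 40 h compound exposure at 37 C.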

[7] = qHTS RealTime-Glo MT Cell Viability Assay in HEK293 cells - 8 hour (AID 1224887); further: top concentration of the series differs between compounds; nearly all actives have a fitted effect of over 50% in size
Procedure, shortened: (§4)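 Luminescence, which tracks viable cell number through reduction of the prosubstrate to a NanoLuc substrate, was read over continuous 37 C culture. Cells (600/well) were premixed with reagent and rested 5 h before 23 nL of compound in DMSO was pinned.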

[8] = A CellTox Green Cytotoxicity Assay to monitor cytotoxicity in HEK293 cells - 16 hour (AID 1224888); further: nearly all actives have a fitted effect of over 35% in size
Procedure, shortened: as §1

[9] = qHTS RealTime-Glo MT Cell Viability Assay in HepG2 cells - 0 hour (AID 1224889); further: nearly all actives have a fitted effect of over 50% in size
Procedure, shortened: as §3

[10] = A CellTox Green Cytotoxicity Assay to monitor cytotoxicity in HepG2 cells - 8 hour (AID 1224890); further: nearly all actives have a fitted effect of over 45% in size
Procedure, shortened: as §2

[11] = qHTS assay to identify small molecule antagonists of the estrogen receptor alpha (ER-alpha) signaling pathway using the BG1 cell line in the presence of 0.1 nM 17-beta-estradiol - cell viability counter screen (AID 1259241); further: nearly all actives have a fitted effect of over 40% in size
Procedure, shortened: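 VM7Luc4E2, 4,000 cells/well, phenol red-free medium + 10% charcoal-stripped FBS; 24 hr plating; cpd + 0.1 nM E2 final, 22 hr 37C/5% CO2; CellTiter-Fluor 30 min, fluorescence.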

[12] = qHTS assay to identify small molecule antagonists of the androgen receptor (AR) signaling pathway using the MDA cell line in the presence of 0.5 nM R1881 - cell viability counter screen (AID 1259242); further: nearly all actives have a fitted effect of over 45% in size
Procedure, shortened: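 Live-cell protease activity was measured by CellTiter-Fluor fluorescence after 30 min. Before that, MDA-kb2 MMTV-luciferase cells had 16 hr at 37C without CO2, exposed to test compounds and 0.5 nM R1881 final.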

[13] = molecular target: Estrogen receptor (Homo sapiens) (UniProt P03372); test: qHTS assay to identify small molecule antagonists of the estrogen receptor alpha (ER-alpha) signaling pathway using the BG1 cell line in the presence of 0.1 nM 17-beta-estradiol (AID 1259244); further: nearly all actives have a fitted effect of over 50% in size
Procedure, shortened: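 Luciferase luminescence (ONE-Glo, 30 min at room temperature) was read after 22 hr at 37C exposure to compounds plus 17beta-estradiol at 0.1 nM final. Cells were VM7Luc4E2 with endogenous ER-alpha and an ERE-driven luciferase, pre-cultured 5 days in hormone-depleted medium.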

[14] = qHTS assay to identify small molecule HDAC inhibitors (AID 1259364); further: top concentration of the series differs between compounds; nearly all actives have a fitted effect of over 45% in size
Procedure, shortened: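 Luminescence read after 30 min room-temperature HDAC-Glo incubation measures cellular class I/II HDAC activity. Compounds were applied for 2 hr at 37 C to HCT-116 wild-type cells seeded the day before.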

[15] = qHTS assay to identify small molecule HDAC inhibitors - cell viability counter screen (AID 1259365)
Procedure, shortened: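 Luminescence from CellTiter-Glo, developed 30min at room temperature, reports viability of wild-type HCT-116 cells treated 2hr with compounds at 37 C and 5% CO2 after overnight plating.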

[16] = qHTS assay to identify small molecule agonists of the sonic hedgehog signaling (Shh) pathway - cell viability counter screen (AID 1259366); further: nearly all actives have a fitted effect of over 50% in size
Procedure, shortened: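 Cytotoxicity counter screen run in the same wells as the Shh reporter assay. NIH/3T3 cells carrying a Gli1 response element–driven luciferase were treated with DMSO-dissolved compounds for 24hr, and live-cell protease activity was measured with CellTiter-Fluor.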

[17] = qHTS assay to identify small molecule antagonists of the sonic hedgehog signaling (Shh) pathway - cell viability counter screen (AID 1259367); further: nearly all actives have a fitted effect of over 55% in size
Procedure, shortened: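 Viability was read by CellTiter-Fluor fluorescence in the same wells, reagent added 23 hr into compound treatment and incubated 1 hr at 37C. The 3T3 Gli1-Luc reporter cells (2,000/well) received conditioned medium after compound and ran 24 hr.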

[18] = qHTS RealTime-Glo MT Cell Viability Assay in HEK293 cells - 0 hour (AID 1224880); further: top concentration of the series differs between compounds; nearly all actives have a fitted effect of over 45% in size
Procedure, shortened: as §4

[19] = molecular target: Androgen receptor (Homo sapiens) (UniProt P10275); test: qHTS assay to identify small molecule antagonists of the androgen receptor (AR) signaling pathway using the MDA cell line in the presence of 0.5 nM R1881 (AID 1259243); further: nearly all actives have a fitted effect of over 50% in size
Procedure, shortened: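 Luminescent reporter readout (ONE-Glo, 30 min, room temperature) after 16 hr co-treatment of MDA-kb2 cells with test compounds and 0.5 nM R1881 final, at 37C without CO2. The MMTV-driven luciferase responds to both AR and GR.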

Measured: Potency

Sequence of Estrogen receptor (Homo sapiens) (P03372 whole entry, looked up): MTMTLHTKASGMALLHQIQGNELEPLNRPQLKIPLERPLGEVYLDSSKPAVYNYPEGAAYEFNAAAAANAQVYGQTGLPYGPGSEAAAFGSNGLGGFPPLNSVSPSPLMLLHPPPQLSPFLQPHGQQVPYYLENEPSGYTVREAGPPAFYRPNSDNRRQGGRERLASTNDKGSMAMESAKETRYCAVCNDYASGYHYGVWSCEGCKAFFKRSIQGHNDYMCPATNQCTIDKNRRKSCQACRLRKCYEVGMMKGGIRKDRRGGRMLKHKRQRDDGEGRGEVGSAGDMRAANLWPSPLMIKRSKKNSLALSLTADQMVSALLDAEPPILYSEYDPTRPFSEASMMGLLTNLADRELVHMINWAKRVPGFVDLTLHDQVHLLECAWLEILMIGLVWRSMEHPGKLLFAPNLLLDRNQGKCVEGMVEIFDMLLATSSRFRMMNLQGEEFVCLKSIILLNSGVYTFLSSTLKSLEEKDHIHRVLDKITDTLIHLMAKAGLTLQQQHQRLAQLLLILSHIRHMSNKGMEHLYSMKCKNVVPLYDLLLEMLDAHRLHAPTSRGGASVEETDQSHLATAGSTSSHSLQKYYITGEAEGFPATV
Sequence of Androgen receptor (Homo sapiens) (P10275 whole entry, looked up): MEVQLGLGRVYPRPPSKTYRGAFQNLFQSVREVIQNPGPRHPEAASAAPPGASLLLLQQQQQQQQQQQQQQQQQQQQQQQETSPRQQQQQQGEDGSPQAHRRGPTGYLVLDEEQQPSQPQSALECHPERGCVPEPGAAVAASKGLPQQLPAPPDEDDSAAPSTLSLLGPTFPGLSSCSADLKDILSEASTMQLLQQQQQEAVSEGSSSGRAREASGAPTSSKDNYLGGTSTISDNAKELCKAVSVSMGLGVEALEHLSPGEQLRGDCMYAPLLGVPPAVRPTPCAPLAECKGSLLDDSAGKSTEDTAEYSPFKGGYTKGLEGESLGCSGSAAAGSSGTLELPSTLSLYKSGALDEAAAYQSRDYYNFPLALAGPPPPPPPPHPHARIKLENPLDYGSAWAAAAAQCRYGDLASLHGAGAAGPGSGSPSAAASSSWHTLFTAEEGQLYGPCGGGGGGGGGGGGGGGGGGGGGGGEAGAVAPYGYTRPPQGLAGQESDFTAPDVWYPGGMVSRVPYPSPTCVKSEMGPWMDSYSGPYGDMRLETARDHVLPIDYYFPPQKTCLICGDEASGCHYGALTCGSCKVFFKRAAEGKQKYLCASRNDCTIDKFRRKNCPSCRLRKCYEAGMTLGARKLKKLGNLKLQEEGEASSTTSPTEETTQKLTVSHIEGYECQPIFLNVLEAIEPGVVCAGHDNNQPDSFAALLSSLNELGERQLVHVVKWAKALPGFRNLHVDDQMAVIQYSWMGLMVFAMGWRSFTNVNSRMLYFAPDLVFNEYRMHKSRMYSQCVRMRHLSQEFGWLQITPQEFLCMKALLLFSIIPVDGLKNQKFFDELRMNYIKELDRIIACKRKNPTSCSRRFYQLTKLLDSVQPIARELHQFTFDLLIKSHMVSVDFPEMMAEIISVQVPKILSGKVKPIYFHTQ

O=[N+]([O-])c1ccc(F)cc1F
not listed: [18] | [19]
inactive: all other assays above

C[C@H]1C[C@@H](O)CC(C)(C)C1
not listed: [1] | [4] | [6] | [8] | [13] | [19]
inactive: all other assays above

CCCCCCOC(=O)CCCCC(=O)OCCCCCC
not listed: [3] | [7] | [19]
inactive: all other assays above

CCCN(CCC)CCc1cccc2c1CC(=O)N2
not listed: [3] | [6] | [13] | [19]
inactive: all other assays above

CC(=O)Nc1ccc(S(N)(=O)=O)cc1
not listed: [3] | [7]
inactive: all other assays above

OCCOc1ccc(OCCO)cc1
not listed: [3] | [8] | [18] | [19]
inactive: all other assays above

Cc1sccc1Br
not listed: [9] | [18] | [19]
inactive: all other assays above
